Source: PubChem BioAssay AID1628 (Sanford-Burnham Center for Chemical Genomics, 2009)
Out of some 190,000 compounds screened, about 930 (0.49%) were called active.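 How the source made its calls: active means z-score of insulin promoter reporter brightness in nuclei below -3 at 5 µM, with at least 500 cells counted; inconclusive means wells with under 500 cells, flagged as toxic or sparse; inactive means the rest.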 The list shows a part of the results. Potency and affinity values are given separately.

Assay: insulin promoter down-regulators in MIN6 cells, imaging, high-content screening, mouse beta cells (AID 1628)
Conditions: MIN6 insulin promoter GFP reporter, at 5 µM, hits give low values

| Structure (SMILES) | z-score |
| --- | --- |
| CNC(=O)c1ccc(-c2sc3nc(N4CCOCC4)c4c(c3c2N)CCCC4)o1 | -3.66 (active) |
| Cc1cc(C)nc(N(C#N)CC(=O)N2CCC(C(N)=O)CC2)n1 | 1.53 (inactive) |
| COc1ccc(C2C(C(=O)N3CCOCC3)CCC(=O)N2c2ccc(OC)cc2)cc1 (stereo unspecified) | 3.73 (inactive) |
| COc1ccc(C(=O)Nc2cccnc2)cc1OC | 2.67 (inactive) |
| O=C1S/C(=C\c2ccc(N3CCOCC3)o2)C(=O)N1Cc1c(F)cccc1Cl | 14.9 (inactive) |
| COc1ccc(C2/C=C\CN(S(=O)(=O)c3cccc4cccnc34)CC(=O)N2Cc2ccc(F)cc2)cc1 (stereo unspecified) | 7.49 (inactive) |
| COc1ccc(C(=O)Nc2ccc(S(=O)(=O)Nc3nccnc3OC)cc2)cc1OC | -3.5 (active) |
| CC(C)(C)NC(=O)N1CCC(CO)(Cc2ccccc2Cl)CC1 | -3.59 (active) |
| COc1ccc(-n2c(SCC(=O)Nc3cccc4ccccc34)nc(O)cc2=O)cc1 | -6.42 (active) |
| C=CCN1C=CC(=CC=C(C#N)C#N)C=C1 | 3.27 (inactive) |
| COc1cccc2c(=O)n(CC(=O)Nc3cccc(F)c3)ccc12 | 3.43 (inactive) |
| Cc1n[nH]c(C)c1S(=O)(=O)N1CCCC(C(=O)N2CCN(c3ccc(Cl)cc3)CC2)C1 (stereo unspecified) | -3.2 (active) |
| CC1CN(C(=O)CCn2c(=O)oc3ccccc32)CC(C)O1 (stereo unspecified) | 8.04 (inactive) |
| COc1ccc(N=c2oc3cc(O)ccc3cc2C(=O)Nc2ccccn2)cc1OC | -3.17 (active) |
| CC(C)NC(=O)N1CCN(c2ccncc2S(=O)(=O)N2CCOCC2)CC1 | 5.83 (inactive) |
| CCNc1c2c3c(cccc3n(C)c1=O)C(=O)c1ccccc1-2 | 15.6 (inactive) |
| COc1ccccc1/C=N/n1c(N)c(S(=O)(=O)c2cccs2)c2nc3ccccc3nc21 | -3.63 (active) |
| COc1ccc(CCn2c(C3CCCCC3)nc3c(c(=O)c4ccccc4n3C)c2=O)cc1 | -3.39 (active) |
| O=C(c1ccco1)N(Cc1ccccc1)c1cccc([N+](=O)[O-])c1 | 2.28 (inactive) |
| N#C/C(=C/c1ccc(N2CCOCC2)o1)c1ccc(Cl)cc1 | 7.33 (inactive) |
| Cc1cc(S(=O)(=O)NC2CCCCC2)c(C)s1 | 3.49 (inactive) |

| Structure (SMILES) | z-score |
| --- | --- |
| COC(=O)c1cc(CSc2nc3ccc(C)cc3[nH]2)oc1C | -3.9 (active) |
| CCN1/C(=C/c2cc[n+](CCCS(=O)(=O)[O-])c3ccccc23)Sc2ccccc21 | 6.08 (inactive) |
| S=C(N/N=C/c1cccs1)NC1CC2CCC1C2 (stereo unspecified) | -3.1 (active) |
| CCC(c1nnnn1CCc1ccccc1)N(Cc1ccco1)Cc1cc2cc(C)cc(C)c2[nH]c1=O (stereo unspecified) | -3.35 (active) |
| CC(=O)c1cc(NC(=O)c2ccc(Cl)cc2)c(=O)oc1/C=C/N(C)C | 3.13 (inactive) |
| c1nc(N2CCNCC2)c2sc3nc(N4CCOCC4)c4c(c3c2n1)CCC4 | -3.71 (active) |
| CN(C)S(=O)(=O)c1ccc(N2CCN(S(=O)(=O)c3ccc(F)cc3)CC2)c(Cl)c1 | -3.39 (active) |
| CCc1ccc(NC(=S)NCC2CCCN2CC)cc1 (stereo unspecified) | 3.74 (inactive) |
| CCCS(=O)(=O)NCCc1cc2ccc(C)cc2[nH]c1=O | 0.95 (inactive) |
| c1ccc2c(c1)[nH]c1c(NCC3CCCO3)ncnc12 (stereo unspecified) | -3.45 (active) |
| Cc1ccccc1SCc1noc(C(=O)NC(C)C)c1C(=O)O | 3.02 (inactive) |
| CCN1CCN(c2ncc3c(n2)CC(c2cc(OC)c(OC)c(OC)c2)CC3=O)CC1 (stereo unspecified) | -3.96 (active) |
| O=C(C1=C[C@H](C2CC2)C[C@H](OCCCCO)O1)N1CCN(Cc2ccccc2)CC1 | 3.72 (inactive) |
| COc1ccc(S(=O)(=O)N2CCN(c3ccc4nnc(-c5ccc(F)cc5)n4n3)CC2)cc1 | -4.36 (active) |
| CCc1ccccc1NC(=S)N(CCN(C)C)C(C)c1ccccn1 (stereo unspecified) | -5.14 (active) |
| c1ccc(CNc2cnccn2)cc1 | 1.28 (inactive) |
| CC(C)NC(=O)NC(=O)COC(=O)c1cccc(S(=O)(=O)N2CCCCC2)c1 | 4.62 (inactive) |
| Fc1ccc(NCc2nnc(SCc3nnc(-c4ccccc4)o3)n2Cc2ccccc2)cc1 | -4.77 (active) |
| CN(C)S(=O)(=O)Oc1cccc(C(=O)Nc2ccc([N+](=O)[O-])cc2)c1 | 3.38 (inactive) |
| CN1CCS/C1=C/C=C1/SC(=S)N(Cc2ccccc2)C1=O | 12.1 (inactive) |
| COc1ccc(NC(=O)/C(C#N)=C\c2ccc(N3CCOCC3)o2)cc1 | 3.17 (inactive) |

| Structure (SMILES) | z-score |
| --- | --- |
| O=C(COC(=O)Cn1cnc2ccccc2c1=O)Nc1cc(Cl)ccc1[N+](=O)[O-] | -4.27 (active) |
| CCOC(=O)c1ccc(NC(=O)COc2ccc(S(=O)(=O)NC(C)CC)cc2)cc1 (stereo unspecified) | 3.08 (inactive) |
| CN1C(=O)CC(N2CCN(Cc3ccc(Cl)cc3)CC2)C1=O (stereo unspecified) | 3.88 (inactive) |
| CC(C)N1CC=C2C(C#N)=C(N)C(C#N)(C#N)C(c3ccccc3)C2C1 (stereo unspecified) | 5.63 (inactive) |
| O=C(Nc1ccc(C2CCCCC2)cc1)C1CCCN(c2ncccn2)C1 (stereo unspecified) | 3.77 (inactive) |
| COc1cc(/C=C/C(=O)c2ccccc2O)cc(OC)c1OC | -0.68 (inactive) |
| COc1ccc(C(=O)Nn2cnnc2)cc1OC | 4.36 (inactive) |
| CC(CNCC1CCCO1)COc1cccc2ccccc12 (stereo unspecified) | -4.31 (active) |
| Cc1cccc(-c2ncc(CN3CCCC(CO)(Cc4ccccc4C)C3)cn2)c1 (stereo unspecified) | 3.13 (inactive) |
| CCOc1cccc(NC(=O)Cc2cccs2)c1 | -3.39 (active) |
| CCc1ccc2nc3sc(C(=O)N4CCc5ccccc54)c(N)c3cc2c1 | 4.93 (inactive) |
| Nc1cccc2c1C(=O)N(C(=O)c1cccc(S(=O)(=O)N3CCCC3)c1)C2=O | 3.15 (inactive) |
| Cc1ccc(C2(C(F)(F)F)N=C3Sc4cc(C)ccc4N3C(=O)N2)cc1 (stereo unspecified) | 3.48 (inactive) |
| CCN(CC)S(=O)(=O)c1cccc(S(=O)(=O)c2cccc(S(=O)(=O)N(CC)CC)c2)c1 | -4.75 (active) |
| COc1ccc(-c2cc(C(=O)Nc3cc(S(=O)(=O)N4CCOCC4)ccc3N3CCOCC3)c3ccccc3n2)cc1 | -3.45 (active) |
| COCCCNc1c2c3c(cccc3[nH]c1=O)C(=O)c1ccccc1-2 | 13.6 (inactive) |
| COc1cc(OC)cc(C(=O)Nc2cccc(C(C)=O)c2)c1 | 3.53 (inactive) |
| C=CCNC(=S)NNC(=O)c1ccc(OCCCC)cc1 | 0.58 (inactive) |
| Cc1ccc(NC(=O)/C=C/c2ccc([N+](=O)[O-])s2)c(C)c1 | 13.3 (inactive) |
